“And” between values parts separate entries of the source, which are not always exact repeats. Equal values may be shown once. Records with an inconclusive call do not appear. Some structures have more than one record in an assay (separate samples or runs), and their calls can disagree. The source made the active and inactive calls. Unless noted, calls follow the shape of the dose curve; as a rule, active = well fitted curve in the direction sought with a large enough effect in the repeat runs; inconclusive = weak or mixed curves; inactive = no such curve, though single readings can be large; an effect the other way counts as inactive or inconclusive.
What was measured:
[1] = qHTS assay to identify small molecule agonists of the hypoxia (HIF-1) signaling pathway - cell viability counter screen (AID 1224844; calls by dose curve; also: nearly all actives have a fitted effect of over 50% in size; also: potency is read from the fitted curve at half-maximal effect)
Method in brief: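 HRE-bla ME-180 cells, 2,000/well in 0.5% dialyzed FBS medium, treated 17 h at 37C with compounds. Viability read in the same wells as the bla reporter, by CellTiter-Glo luminescence after 30 min at room temperature.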

[2] = qHTS assay to identify small molecule agonists of H2AX (AID 1224845; active = well fitted activation curve with a large enough effect in the signal ratio in the repeat runs, not every such curve was filed as active; the % refers to the signal ratio)
Method in brief: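 Wild-type CHO-K1 cells plated overnight, then exposed 3 hr at 37C to compounds at 15 concentrations (0.76% DMSO). Lysed, then HTRF anti-pH2AX(S139)-cryptate/anti-H2AX-d2 detection after 24 hr at room temperature; emissions 665 and 620 nm.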

[3] = qHTS assay to identify small molecule agonists of H2AX - cell viability counter screen (AID 1224847; calls by dose curve; also: nearly all actives have a fitted effect of over 30% in size; also: potency is read from the fitted curve at half-maximal effect)
Method in brief: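 Read-out: CellTiter-Glo luminescence, 30 min RT. Cells: wild-type CHO-K1, 1000/well, 10% FBS, plated overnight at 37C. Treatment: 15 concentrations, 3 hr, 37C, 0.76% DMSO.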

[4] = qHTS assay to identify small molecule antagonists of the estrogen related receptor (ERR) signaling pathway from Tox21 library (AID 1224848); also: nearly all actives have a fitted effect of over 50% in size; also: potency is read from the fitted curve at half-maximal effect
Method in brief: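 Screening used an ERR reporter line supplied by NTP, exposed for 18 h at 37 C to library compounds delivered in DMSO. Signal was luciferase luminescence developed with ONE-Glo at room temperature for 30 min.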

[5] = qHTS assay to identify small molecule agonists of the estrogen related receptor (ERR) signaling pathway from Tox21 library (AID 1224849; calls by dose curve; also: nearly all actives have a fitted effect of over 15% in size); details: ERR reporter cell line, ONE-Glo luciferase, 18 h
Method in brief: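 ERR reporter cells (NTP line) pre-incubated 6 hours at 37 C, then exposed to compounds for 18 hours at 37 C. ONE-Glo luciferase luminescence was read after 30 minutes at room temperature.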

[6] = A CellTox Green Cytotoxicity Assay to monitor cytotoxicity in HEK293 cells - 0 hour (AID 1224869); also: nearly all actives have a fitted effect of over 50% in size
Method in brief: (§1)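 HEK293 cells, 600/well, were preincubated 5 hours and then exposed to compounds at 37 C for up to 40 hours. A cell-impermeant cyanine dye staining dead-cell DNA was read by fluorescence at 0, 8, 16, 24, 32 and 40 h time points.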

[7] = qHTS RealTime-Glo MT Cell Viability Assay in HepG2 cells - 40 hour (AID 1224870); also: nearly all actives have a fitted effect of over 50% in size
Method in brief: (§2)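 HepG2 cells mixed with RealTime-Glo MT reagents (NanoLuc plus cell-permeant prosubstrate) were seeded at 600 cells/well, incubated 5 h at 37 C/5% CO2, then pinned with compounds in DMSO; nonlytic luminescence tracked viability during 40 h treatment.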

[8] = A CellTox Green Cytotoxicity Assay to monitor cytotoxicity in HEK293 cells - 40 hour (AID 1224871); also: nearly all actives have a fitted effect of over 45% in size; also: potency is read from the fitted curve at half-maximal effect
Method in brief: as §1

[9] = qHTS RealTime-Glo MT Cell Viability Assay in HepG2 cells - 8 hour (AID 1224873); also: nearly all actives have a fitted effect of over 55% in size; also: potency is read from the fitted curve at half-maximal effect
Method in brief: as §2

[10] = qHTS RealTime-Glo MT Cell Viability Assay in HEK293 cells - 40 hour (AID 1224874); details: RealTime-Glo luminescence; max response: stronger effect = lower value; also: nearly all actives have a fitted effect of over 50% in size; also: potency is read from the fitted curve at half-maximal effect
Method in brief: (§3)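 600 cells/well were plated with the nonlytic NanoLuc/prosubstrate reagent, pre-incubated 5 h, then given 23 nL of compound in DMSO. Incubation at 37 C for 40 h, with luminescence from viable-cell-reduced substrate read repeatedly from 0 h.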

[11] = A CellTox Green Cytotoxicity Assay to monitor cytotoxicity in HEK293 cells - 24 hour (AID 1224875); also: nearly all actives have a fitted effect of over 45% in size; also: potency is read from the fitted curve at half-maximal effect
Method in brief: as §1

[12] = A CellTox Green Cytotoxicity Assay to monitor cytotoxicity in HepG2 cells - 16 hour (AID 1224876); also: nearly all actives have a fitted effect of over 45% in size; also: potency is read from the fitted curve at half-maximal effect
Method in brief: (§4)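 HepG2 cells, 600/well, preincubated 5 h with CellTox Green dye, then exposed to Tox21 compounds in DMSO at 37 C for up to 40 h. Dead-cell DNA fluorescence read at the indicated time point.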

[13] = qHTS RealTime-Glo MT Cell Viability Assay in HepG2 cells - 32 hour (AID 1224877); also: nearly all actives have a fitted effect of over 55% in size; also: potency is read from the fitted curve at half-maximal effect
Method in brief: (§5)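 Tox21 10K library screened in qHTS format on HepG2 cells carrying RealTime-Glo reagents. Compounds were added after a 5 h preincubation, and the luminescent signal from continuous culture was measured repeatedly during 40 h treatment.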

[14] = A CellTox Green Cytotoxicity Assay to monitor cytotoxicity in HepG2 cells - 24 hour (AID 1224878); also: nearly all actives have a fitted effect of over 45% in size
Method in brief: as §4

[15] = A CellTox Green Cytotoxicity Assay to monitor cytotoxicity in HepG2 cells - 40 hour (AID 1224879); also: nearly all actives have a fitted effect of over 40% in size; also: potency is read from the fitted curve at half-maximal effect
Method in brief: as §4

[16] = qHTS RealTime-Glo MT Cell Viability Assay in HEK293 cells - 0 hour (AID 1224880)
Method in brief: as §3

[17] = qHTS assay to identify small molecule agonists of the hypoxia (HIF-1) signaling pathway (AID 1224846; active = well fitted activation curve with a large enough effect in the signal ratio in the repeat runs, not every such curve was filed as active; the % refers to the signal ratio)
Method in brief: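 HRE-bla ME-180 beta-lactamase reporter cells in medium with 0.5% dialyzed FBS, pre-incubated 5 h then exposed to compounds 17 h at 37C, 5% CO2; reporter induction read with CCF4-AM FRET substrate.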

[18] = qHTS RealTime-Glo MT Cell Viability Assay in HEK293 cells - 32 hour (AID 1224868); also: nearly all actives have a fitted effect of over 50% in size; also: potency is read from the fitted curve at half-maximal effect
Method in brief: (§6)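 Luminescence generated by NanoLuc from substrate produced by living HEK293 cells served as the viability signal. Each value reflects the reading at its stated time point during continuous 40 h compound exposure at 37 C.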

[19] = qHTS RealTime-Glo MT Cell Viability Assay in HepG2 cells - 24 hour (AID 1224867); also: nearly all actives have a fitted effect of over 50% in size; also: potency is read from the fitted curve at half-maximal effect
Method in brief: as §5

[20] = qHTS RealTime-Glo MT Cell Viability Assay in HEK293 cells - 16 hour (AID 1224872)
Method in brief: as §6
% is scaled to controls: 0 for no effect and ±100 for the full control effect.

CS(=O)(=O)OCCCCOS(C)(=O)=O
inactive: Potency [1] | Potency [2] | Potency [3] | Potency [4] | activity change, positive = activation ([5]; at 42.5 µM (top of the series)) -0.0445% | activity change, positive = activation ([5]; at 92.4 µM (top of the series)) -6.97% and 6.13% | Potency [6] | Potency [7] | Potency [8] | Potency [9] | max response [10] 2.47% and 13.2% and 7.82% | Potency [11] | Potency [12] | Potency [13] | Potency [14] | Potency [15] | Potency [16]

C=C(C)C(=O)OCC(C)O (configuration not stated)
inactive: Potency [1] | Potency [2] | outcome [17] | Potency [3] | Potency [18] | Potency [6] | Potency [8] | Potency [9] | max response [10] 1.34% and 8.53% and -3.84% | Potency [12] | Potency [13] | Potency [14] | Potency [15] | Potency [16]

CCOc1ccc(NC(C)=O)cc1
inactive: Potency [1] | Potency [2] | Potency [3] | Potency [4] | activity change, positive = activation ([5]; at 42.5 µM (top of the series)) 9.79% | activity change, positive = activation ([5]; at 92.4 µM (top of the series)) 9.07% and -21.8% | Potency [6] | Potency [7] | Potency [8] | Potency [9] | max response [10] 2.25% and 1.74% | Potency [13] | Potency [14] | Potency [15] | Potency [16]
active: Potency [10] 21.9 µM

CCCCCCCCCCCCCCCC[N+](C)(C)Cc1ccccc1
active: Potency [3] 117 µM and 45.8 µM and 49.2 µM | Potency [4] 11.2 µM and 11.1 µM and 11.9 µM | Potency [19] 22.6 µM and 15.8 µM and 10.7 µM | Potency [18] 7.14 µM and 11.2 µM and 3.38 µM | Potency [8] 50.5 µM and 39.6 µM and 23.9 µM | Potency [9] 63.6 µM and 39.6 µM and 23.9 µM | Potency [10] 4.5 µM and 7.9 µM and 3.01 µM | Potency [11] 50.5 µM and 31.4 µM and 21.3 µM | Potency [12] 50.5 µM and 19.8 µM and 23.9 µM | Potency [13] 16 µM and 14 µM and 9.52 µM | Potency [15] 20.1 µM and 14 µM and 10.7 µM
inactive: Potency [2] | activity change, positive = activation ([5]; at 42.5 µM (top of the series)) -56.4% | activity change, positive = activation ([5]; at 92.4 µM (top of the series)) -78.7% and -80.7% | Potency [6] | Potency [16]
inactive and 44.4 µM (active): Potency [1]

CC(=O)CC(c1ccccc1)c1c(O)c2ccccc2oc1=O (configuration not stated)
inactive: Potency [1] | Potency [2] | Potency [3] | Potency [18] | Potency [6] | Potency [7] | Potency [8] | Potency [9] | max response [10] 5.95% [middle of 4 runs] | Potency [11] | Potency [13] | Potency [15] | Potency [16]

CN1CCC[C@H]1c1cccnc1
inactive: Potency [1] | Potency [2] | Potency [3] | Potency [19] | Potency [18] | Potency [6] | Potency [7] | Potency [8] | Potency [20] | Potency [9] | max response [10] -1.49% and 19.5% and 2.35% | Potency [12] | Potency [13] | Potency [15] | Potency [16]

NC1CCCCC1
inactive: Potency [1] | Potency [2] | outcome [17] | Potency [3] | Potency [6] | Potency [8] | Potency [9] | max response [10] 1.81% [middle of 4 runs] | Potency [11] | Potency [12] | Potency [13] | Potency [15] | Potency [16]

O=C(O)CC(O)C(=O)O (configuration not stated)
inactive: Potency [1] | Potency [2] | outcome [17] | Potency [3] | Potency [19] | Potency [6] | Potency [8] | Potency [20] | Potency [9] | max response [10] -23.9% and -4.53% and 7.17% | Potency [11] | Potency [13] | Potency [14] | Potency [15] | Potency [16]

Cc1ncc([N+](=O)[O-])n1CCO
inactive: Potency [1] | Potency [2] | Potency [3] | Potency [4] | activity change, positive = activation ([5]; at 42.5 µM (top of the series)) 4.15% | activity change, positive = activation ([5]; at 92.4 µM (top of the series)) 5.04% and 2.17% | Potency [19] | Potency [18] | Potency [6] | Potency [7] | Potency [8] | Potency [9] | max response [10] 2.44% and 13.2% and 5.09% | Potency [11] | Potency [12] | Potency [13] | Potency [14] | Potency [15] | Potency [16]

CCCc1cc(=O)[nH]c(=S)[nH]1
inactive: Potency [1] | Potency [2] | Potency [3] | Potency [6] | Potency [7] | Potency [8] | Potency [20] | Potency [9] | max response [10] 1.97% and 2.41% and 2.9% | Potency [13] | Potency [14] | Potency [15] | Potency [16]

From PubChem BioAssay (Tox21)
